Rows were chosen to be rich in hits. Some 19% of all compounds tested hit in one or more screens of this group.
KB-3-1 cytotox: KB-3-1 parental cell cytotoxicity; KB-3-1 viability, CellTiter-Glo ATP luminescence, 72 h; Potency, µM (series often up to 46.1 µM), actives largely listed as cytotoxic; 400,000 compounds, 1.4% hits; AID 1347075; further: nearly all actives have a fitted effect of over 60% in size
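Parental KB-3-1 adenocarcinoma cells in phenol-red-free DMEM with 10% FBS were pin-treated with compounds at several concentrations, incubated 72 h at 37 °C, and viability read by CellTiter-Glo luminescence; concentration-effect curves were fitted after normalization.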
DT40 TDP1 CPT: growth inhibition of DT40 Tdp1-/-;hTDP1 cells with camptothecin (screen for TDP1 inhibitors). chicken DT40 Tdp1-/-;hTDP1 cells + 20 nM CPT, ATP luminescence, 48 h. AID 686979. Potency, µM (highest dose often 46.2 µM), without a hit: at the highest dose activity change, negative = growth inhibition, actives largely listed as inhibitors. 420,000 compounds, 12% hits; further: nearly all actives have a fitted effect of over 55% in size
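Chicken DT40 Tdp1-/- cells stably complemented with human TDP1 were seeded at 400 cells/well in medium containing 20 nM camptothecin, exposed to pin-transferred compounds, and grown at 37 °C for at least 48 hr. Viability was read as ATP luminescence.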
HT1080NT lethal: kills 2HG-producing HT-1080-NT fibrosarcoma cells | HT-1080-NT fibrosarcoma viability, CellTiter-Glo ATP luminescence, 48 h | 360,000 compounds, 1.6% hits | Potency, µM (titrated, usually from 46.1 µM), for the others: at the top dose activity, negative = less viability, hits mostly cytotoxic | AID 686970;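 further: NT is the 2HG producing partner of a matched IDH1 knockdown line; 0% = DMSO-treated cells and -100% = media-only wells without cells; nearly all actives have a fitted effect of over 55% in size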
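Fibrosarcoma NT cells, 750 per well in 5% FBS RPMI, were exposed to compound for 48 hours. Viability: CellTiter-Glo luminescence.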
HT1080 IDH1KD tx: HT-1080 IDH1 knockdown cell toxicity (counter line) | HT-1080 IDH1 knockdown viability, ATP luminescence, 48 h | Potency, µM (doses to about 46.1 µM), for the others: top-dose activity, negative = toxicity, most hits filed as cytotoxic | 360,000 compounds, 2% hits;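 further: 0% = DMSO wells and -100% = cell-free medium wells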
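In this qHTS, HT-1080 cells depleted of IDH1 are exposed for 48 h at 37 °C to compound titrations. Toxicity is scored from CellTiter-Glo luminescence, with DMSO as full viability and medium alone as none.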
TDP1 cell noCPT: qHTS for Inhibitors of human tyrosyl-DNA phosphodiesterase 1 (TDP1): qHTS in cells in absence of CPT; AID 686978, 2013; Potency, µM (top dose mostly 46.2 µM), inactives show top-dose activity change, negative = growth inhibition, most hits filed as inhibitors; DT40 Tdp1-/- hTDP1 cells, no CPT, ATP luminescence, 48 h; 420,000 compounds, 15% hits; further: nearly all actives have a fitted effect of over 55% in size
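A cellular qHTS used chicken DT40 cells lacking endogenous Tdp1 but carrying stably transfected human TDP1. Compounds were applied without camptothecin, and cell growth kinetics were judged by ATP-dependent luminescence after ≥48 hr.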
KB-V1 cytotox: kills drug-selected multidrug resistant KB-V1 cells; KB-V1 MDR cells viability, CellTiter-Glo, 72 h; Potency, µM (doses to about 46.1 µM), hits mostly cytotoxic; 400,000 compounds, 3.4% hits; further: nearly all actives have a fitted effect of over 60% in size
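KB-V1 cells (P-gp-expressing MDR subline of KB-3-1) in phenol-red-free DMEM with 10% FBS were exposed to library compounds over a concentration series for 72 h at 37 degrees C. Viability read by CellTiter-Glo luminescence; concentration-effect curves fitted after normalization.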
The depositor's hits bear a star; i = inactive; ? = inconclusive; nt = not tested or not shown. The call rests on the fitted dose curve; in most records, active means well fitted curve in the direction sought with a large enough effect; inconclusive means small, poorly fitted or top-dose-only effect, or another doubt; inactive means no such curve, though single readings can be large; an effect the other way counts as inactive or inconclusive. Unless noted, on the % scale 0 is the no-effect control and ±100 the full control effect; potency means the concentration at half of the fitted maximal effect.

SMILES	KB-3-1 cytotox	DT40 TDP1 CPT	HT1080NT lethal	HT1080 IDH1KD tx	TDP1 cell noCPT	KB-V1 cytotox
CC(C)c1cccc(-c2csc(C(C)(O)c3ccncc3)n2)c1 (centres undefined)	?	12µM*	?	?	13µM*	?
Cc1ccc(CNC(=O)Cn2ccn(-c3ccc(F)cc3)c(=O)c2=O)cc1	i	20%	nt	nt	3%	i
CC1(C(=O)NS(=O)(=O)c2cccc(F)c2)CCN1C(=O)c1ccccc1CCc1ccccc1 (centres undefined)	i	?	0%	-9%	-28%	i
COc1ccc(OC)c(COC(=O)c2cc([N+](=O)[O-])ccc2N2CCOCC2)c1	5.2µM*	7.3µM*	?	?	4.1µM*	?
CCNc1ncc2nc(-c3cc(F)cc(F)c3)c(=O)n(Cc3ccc(F)cc3)c2n1	nt	-4%	nt	nt	1%	nt
CCC1Oc2ccc(C)cc2N(CC(=O)NCc2ccc(OC)cc2)C1=O (centres undefined)	i	-27%	nt	nt	-15%	i
CCC1CCCCN1CCCNC(=O)c1cn(CC(C)C)c(=O)c2cc(OC)c(OC)cc12 (centres undefined)	?	1%	-14%	-28%	1.8µM*	i
CCOC(=O)[C@H]1[C@H]2COc3cc(OC)ccc3[C@@H]2N2C(=O)c3cc(F)ccc3NC(=O)[C@@]12C	i	?	0%	3%	?	i
CCOC(=O)c1c(NC(=O)Cc2ccccc2)sc2c1CCN(C)C2	i	?	0%	-15%	13µM*	i
COc1cc(OC)cc(C(=O)Nn2cc(C(=O)N3CCN(C)CC3)c3ccccc3c2=O)c1	i	-5%	17%	14%	-5%	i
Cc1nnc(N2CCOCC2)c2nn(-c3cccc(Cl)c3)c(C)c12	i	?	-3%	1%	?	3.7µM*
CC1=C(C(=O)Nc2ccc(Cl)cc2)C(C(C)C)n2nc(SCc3cccc(C)c3)nc2N1 (centres undefined)	i	?	nt	nt	?	?
Cc1cc(C)c(C)c(S(=O)(=O)N[C@@H](C)C(=O)OCC(=O)NC2CCCC(C)C2C)c1C (some centres undefined)	i	-19%	0%	6%	-21%	i
CCc1ccc2c(c1)C(=O)C(=O)N2CCS(=O)(=O)c1ccccc1	i	2.9µM*	-8%	0%	2.6µM*	i
CCC(=O)OCc1cnc(C)c2oc(=O)c(C(=O)Nc3ccc(CC)cc3)cc12	i	-25%	nt	nt	?	i
CCCN(CCC)CCNC(=O)c1cc(-c2ccc(Br)s2)nc2ccccc12	i	18µM*	nt	nt	?	i
O=[N+]([O-])c1ccc(N2CCN(C(=S)Nc3ccc(F)cc3)CC2)cc1	i	5.2µM*	-9%	-22%	5.8µM*	?
CCc1ccccc1NC(=O)c1sc(-n2nc(C)c(Cc3ccc4c(c3)OCO4)c2C)nc1C	i	?	nt	nt	18µM*	i
COc1ccc(C(=O)N2c3ccccc3C(C)(c3ccc(Cl)cc3)CC2(C)C)cc1 (centres undefined)	nt	?	nt	nt	16µM*	nt
Cc1ccc(C(=O)Nc2nc3ccccc3c(=O)s2)cc1	i	18µM*	?	7.9µM*	18µM*	i
Cc1ccc2nc(NC(=O)CSc3nccn3Cc3ccc(F)cc3)sc2c1	i	16µM*	nt	nt	18µM*	?
Cc1ccc(OC(=O)N(C)C[C@@H]2OCc3cn(nn3)CCCC(=O)N([C@@H](C)CO)C[C@H]2C)cc1	i	-13%	3%	5%	?	i

Screening results deposited in PubChem BioAssay by National Center for Advancing Translational Sciences (NCATS).
